Where a name gives a salt, the structure may show the parent alone.
How the values were obtained:
Details in all cases: treatment time: 24 h
A549-GM130-SQSTM1 [1] = test: lowest phenotypically active concentration; higher = less potent
Summary of the method: (§1)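 After 24 h at 0.3, 1, 3 or 9 µM, with four wells per treatment, fifteen gene-edited A549, HepG2 and WPMY1 reporter lines carrying BFP, GFP and RFP/FusionRed were imaged live. Each well's live-cell features were expressed relative to solvent control wells. Deviation required ≥3 of 4 wells past the 95th percentile of control Euclidean distances, and reproducibility a median replicate Pearson correlation over the 95th percentile of non-replicates. Phenotypic activity rested on both.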

A549-ACTB-RAB5A [2] = test: phenotypically active (imaging signature differs from DMSO and reproducible) at any of 0.3-9 uM (binary (1 = active, 0 = inactive)); higher = active
Summary of the method: as §1

A549-CANX-COX4 = test: as above
Summary of the method: as §1

A549-GM130-SQSTM1 [3] = test: as above
Summary of the method: as §1

A549-TP53BP1-CLTA = test: as above
Summary of the method: as §1

A549-TUBA1B-RELA = test: as above
Summary of the method: as §1

HepG2-ACTB-RAB5A [4] = test: as above
Summary of the method: as §1

HepG2-CANX-COX4 = test: as above
Summary of the method: as §1

HepG2-GM130-SQSTM1 [5] = test: as above
Summary of the method: as §1

HepG2-TP53BP1-CLTA = test: as above
Summary of the method: as §1

HepG2-TUBA1B-RELA = test: as above
Summary of the method: as §1

WPMY1-ACTB-RAB5A = test: as above
Summary of the method: as §1

WPMY1-CANX-COX4 = test: as above
Summary of the method: as §1

WPMY1-GM130-SQSTM1 [6] = test: as above
Summary of the method: as §1

WPMY1-TP53BP1-CLTA = test: as above
Summary of the method: as §1

WPMY1-TUBA1B-RELA = test: as above
Summary of the method: as §1

HepG2-ACTB-RAB5A [7] = test: lowest phenotypically active concentration; higher = less potent
Summary of the method: as §1

HepG2-GM130-SQSTM1 [8] = test: as above
Summary of the method: as §1

WPMY1-GM130-SQSTM1 [9] = test: as above
Summary of the method: as §1

A549-ACTB-RAB5A [10] = test: as above
Summary of the method: as §1

| SMILES | lowest phenotypically active concentration (A549-GM130-SQSTM1 [1]) [µM] | phenotypically active (A549-ACTB-RAB5A [2]) | phenotypically active (A549-CANX-COX4) | phenotypically active (A549-GM130-SQSTM1 [3]) | phenotypically active (A549-TP53BP1-CLTA) | phenotypically active (A549-TUBA1B-RELA) | phenotypically active (HepG2-ACTB-RAB5A [4]) | phenotypically active (HepG2-CANX-COX4) | phenotypically active (HepG2-GM130-SQSTM1 [5]) | phenotypically active (HepG2-TP53BP1-CLTA) | phenotypically active (HepG2-TUBA1B-RELA) | phenotypically active (WPMY1-ACTB-RAB5A) | phenotypically active (WPMY1-CANX-COX4) | phenotypically active (WPMY1-GM130-SQSTM1 [6]) | phenotypically active (WPMY1-TP53BP1-CLTA) | phenotypically active (WPMY1-TUBA1B-RELA) | lowest phenotypically active concentration (HepG2-ACTB-RAB5A [7]) [µM] | lowest phenotypically active concentration (HepG2-GM130-SQSTM1 [8]) [µM] | lowest phenotypically active concentration (WPMY1-GM130-SQSTM1 [9]) [µM] | lowest phenotypically active concentration (A549-ACTB-RAB5A [10]) [µM] |
| --- | --- | --- | --- | --- | --- | --- | --- | --- | --- | --- | --- | --- | --- | --- | --- | --- | --- | --- | --- | --- |
| CCc1ccc(/C=C/C(=O)Nc2ccc(C(C)=O)cc2)o1 [Heclin] | 9 | 0 (inactive) | 0 (inactive) | 1 (active) | 0 (inactive) | 1 (active) | 0 (inactive) | 0 (inactive) | 0 (inactive) | 0 (inactive) | 0 (inactive) | 0 (inactive) | 0 (inactive) | 0 (inactive) | 0 (inactive) | 0 (inactive) | – | – | – | – |
| CC(C)NC[C@H](O)COc1cccc2ccccc12 [(S)-(-)-Propranolol hydrochloride] | 9 | 0 (inactive) | 0 (inactive) | 1 (active) | 0 (inactive) | 0 (inactive) | 0 (inactive) | 0 (inactive) | 0 (inactive) | 0 (inactive) | 0 (inactive) | 0 (inactive) | 0 (inactive) | 0 (inactive) | 0 (inactive) | 0 (inactive) | – | – | – | – |
| CC(C)(C)c1cc(/C=C(\C#N)C(N)=S)cc(C(C)(C)C)c1O | 3 | 0 (inactive) | 1 (active) | 1 (active) | 1 (active) | 0 (inactive) | 1 (active) | 1 (active) | 1 (active) | 1 (active) | 1 (active) | 0 (inactive) | 0 (inactive) | 1 (active) | 1 (active) | 0 (inactive) | 9 | 9 | 9 | – |
| O=S(=O)(c1ccccc1)N(CC(F)(F)F)c1ccc(C(O)(C(F)(F)F)C(F)(F)F)cc1 | 9 | 0 (inactive) | 0 (inactive) | 1 (active) | 0 (inactive) | 0 (inactive) | 0 (inactive) | 0 (inactive) | 0 (inactive) | 0 (inactive) | 0 (inactive) | 0 (inactive) | 0 (inactive) | 0 (inactive) | 0 (inactive) | 0 (inactive) | – | – | – | – |
| Cc1cccc(C)c1OCC(C)N (stereo not drawn) [mexiletine] | – | 0 (inactive) | 1 (active) | 0 (inactive) | 1 (active) | 0 (inactive) | 1 (active) | 0 (inactive) | 0 (inactive) | 0 (inactive) | 0 (inactive) | 0 (inactive) | 0 (inactive) | 1 (active) | 0 (inactive) | 0 (inactive) | ≤ 0.3 | – | ≤ 0.3 | – |
| O=C(COc1cccc2c(=O)[nH]ccc12)c1ccccc1 | 9 | 0 (inactive) | 0 (inactive) | 1 (active) | 0 (inactive) | 0 (inactive) | 0 (inactive) | 0 (inactive) | 0 (inactive) | 0 (inactive) | 0 (inactive) | 0 (inactive) | 0 (inactive) | 0 (inactive) | 0 (inactive) | 0 (inactive) | – | – | – | – |
| O=c1cc(N2CCOCC2)oc2c(-c3ccccc3)cccc12 | 9 | 0 (inactive) | 0 (inactive) | 1 (active) | 1 (active) | 1 (active) | 1 (active) | 0 (inactive) | 1 (active) | 1 (active) | 1 (active) | 1 (active) | 1 (active) | 1 (active) | 1 (active) | 0 (inactive) | 9 | 9 | ≤ 0.3 | – |
| Cn1cc(-c2ccc3nnc(Sc4ccc5ncccc5c4)n3n2)cn1 | – | 0 (inactive) | 1 (active) | 0 (inactive) | 1 (active) | 0 (inactive) | 1 (active) | 0 (inactive) | 0 (inactive) | 0 (inactive) | 0 (inactive) | 0 (inactive) | 0 (inactive) | 1 (active) | 0 (inactive) | 0 (inactive) | 1 | – | 1 | – |
| Cc1cccc(-c2nn(C(=S)Nc3ccccc3)cc2-c2ccnc3ccccc23)n1 | 9 | 0 (inactive) | 1 (active) | 1 (active) | 0 (inactive) | 1 (active) | 1 (active) | 1 (active) | 1 (active) | 1 (active) | 1 (active) | 1 (active) | 1 (active) | 1 (active) | 1 (active) | 1 (active) | 9 | 9 | 9 | – |
| CC(=O)N1CCN(c2ccc(OC[C@H]3CO[C@](Cn4ccnc4)(c4ccc(Cl)cc4Cl)O3)cc2)CC1 [Ketoconazole] | – | 1 (active) | 0 (inactive) | 0 (inactive) | 0 (inactive) | 0 (inactive) | 0 (inactive) | 0 (inactive) | 0 (inactive) | 0 (inactive) | 0 (inactive) | 0 (inactive) | 0 (inactive) | 1 (active) | 0 (inactive) | 0 (inactive) | – | – | 9 | 9 |
| N=C1NC(=O)/C(=C\c2ccc(O)cc2)S1 [Mirin] | – | 1 (active) | 0 (inactive) | 0 (inactive) | 0 (inactive) | 0 (inactive) | 0 (inactive) | 0 (inactive) | 0 (inactive) | 0 (inactive) | 0 (inactive) | 1 (active) | 0 (inactive) | 0 (inactive) | 0 (inactive) | 0 (inactive) | – | – | – | 9 |
